# Experimental data published in paper PMC7862700, “An all-to-all approach to the identification of sequence-specific readers for epigenetic DNA modifications on cytosine”.
# Legend:
# Test in all cases: DAPPL (digital affinity profiling via proximity ligation, sequencing); 10 mM Tris-HCl pH 7.5, 50 mM NaCl, 1 mM DTT, 4% glycerol, room temperature, 30 min; GST-TFs on glutathione beads, 16-mer random dsDNA library, 0.1% formaldehyde crosslink after washing; high values mean tight binding
# FLI1 = biological target: T1, FLI1 (Homo sapiens, UniProt Q01543 1-452); settings: protein: recombinant; tags: N-terminal GST; dsDNA, one strand shown
# T1 sequence: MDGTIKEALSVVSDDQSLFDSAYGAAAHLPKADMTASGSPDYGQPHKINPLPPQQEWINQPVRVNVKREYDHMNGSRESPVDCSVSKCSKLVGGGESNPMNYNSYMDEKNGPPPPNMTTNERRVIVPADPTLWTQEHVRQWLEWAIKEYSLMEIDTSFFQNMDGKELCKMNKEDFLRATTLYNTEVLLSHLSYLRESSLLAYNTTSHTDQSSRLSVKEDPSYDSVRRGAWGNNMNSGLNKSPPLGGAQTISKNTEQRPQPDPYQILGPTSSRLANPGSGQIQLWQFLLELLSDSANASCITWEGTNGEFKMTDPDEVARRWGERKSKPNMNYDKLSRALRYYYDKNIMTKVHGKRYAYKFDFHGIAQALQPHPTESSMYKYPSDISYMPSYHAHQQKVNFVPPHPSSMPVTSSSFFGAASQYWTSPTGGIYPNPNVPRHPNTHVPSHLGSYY
# Procedure, shortened: (§1)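 Beads coated with glutathione captured GST-fused human transcription factors that had been expressed in yeast, and the factors were then given DNA barcodes and pooled with a tag-only sample. The pools were incubated with 200 nmole of a random double-stranded 16-mer DNA library in Tris/NaCl/DTT/glycerol buffer for 30 min at room temperature, washed, crosslinked with 0.1% formaldehyde and proximity-ligated with BsaI/T4 ligase at 37 °C for 1 h. PCR amplification and Illumina NextSeq500 sequencing came last. Binding signal is each hexamer's read frequency for a factor divided by its frequency for the tag-only sample.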
# ELK1 = biological target: T2, ELK1 (Homo sapiens, UniProt P19419 1-428); settings: protein: recombinant; tags: N-terminal GST; dsDNA, one strand shown
# T2 sequence: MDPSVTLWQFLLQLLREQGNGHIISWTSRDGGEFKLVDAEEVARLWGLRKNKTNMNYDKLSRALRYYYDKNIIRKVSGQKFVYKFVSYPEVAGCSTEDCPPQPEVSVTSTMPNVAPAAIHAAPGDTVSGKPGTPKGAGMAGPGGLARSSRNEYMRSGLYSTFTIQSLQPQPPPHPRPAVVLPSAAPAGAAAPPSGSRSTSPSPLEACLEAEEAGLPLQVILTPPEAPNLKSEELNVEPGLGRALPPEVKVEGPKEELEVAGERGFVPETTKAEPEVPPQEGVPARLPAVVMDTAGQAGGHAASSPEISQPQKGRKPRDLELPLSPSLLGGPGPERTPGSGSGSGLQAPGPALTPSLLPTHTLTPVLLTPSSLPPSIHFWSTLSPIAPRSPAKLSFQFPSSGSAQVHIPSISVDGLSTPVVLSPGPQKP
# Procedure, shortened: as §1
# GABPA = biological target: T3, GABPA (Homo sapiens, UniProt Q06546 1-454); settings: protein: recombinant; tags: N-terminal GST; dsDNA, one strand shown
# T3 sequence: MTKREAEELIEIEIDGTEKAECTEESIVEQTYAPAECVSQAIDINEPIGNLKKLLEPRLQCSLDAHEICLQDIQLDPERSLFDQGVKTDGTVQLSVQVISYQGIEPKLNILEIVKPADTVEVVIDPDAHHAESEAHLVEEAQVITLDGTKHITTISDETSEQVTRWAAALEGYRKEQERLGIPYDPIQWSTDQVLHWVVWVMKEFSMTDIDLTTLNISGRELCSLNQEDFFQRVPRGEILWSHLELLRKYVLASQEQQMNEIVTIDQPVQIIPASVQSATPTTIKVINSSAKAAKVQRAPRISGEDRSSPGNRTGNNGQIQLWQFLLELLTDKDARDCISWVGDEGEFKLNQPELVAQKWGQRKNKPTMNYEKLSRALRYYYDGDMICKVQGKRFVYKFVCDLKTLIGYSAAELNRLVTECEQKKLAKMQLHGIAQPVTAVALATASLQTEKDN
# Procedure, shortened: as §1
# ERG = biological target: T4, ERG (Homo sapiens, UniProt P11308 1-479); settings: protein: recombinant; tags: N-terminal GST; dsDNA, one strand shown
# T4 sequence: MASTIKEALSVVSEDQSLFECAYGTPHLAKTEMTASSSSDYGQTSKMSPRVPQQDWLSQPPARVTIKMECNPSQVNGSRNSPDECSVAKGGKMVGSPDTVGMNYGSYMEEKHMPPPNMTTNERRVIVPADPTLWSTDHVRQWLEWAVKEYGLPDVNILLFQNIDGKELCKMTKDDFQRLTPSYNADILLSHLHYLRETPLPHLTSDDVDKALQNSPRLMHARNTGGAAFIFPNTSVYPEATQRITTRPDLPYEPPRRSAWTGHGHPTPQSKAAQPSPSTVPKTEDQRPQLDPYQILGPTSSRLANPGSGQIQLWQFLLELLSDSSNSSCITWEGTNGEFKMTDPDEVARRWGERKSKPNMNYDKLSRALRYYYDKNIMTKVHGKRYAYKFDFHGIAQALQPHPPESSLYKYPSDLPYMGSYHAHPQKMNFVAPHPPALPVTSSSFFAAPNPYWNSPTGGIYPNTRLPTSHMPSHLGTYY
# Procedure, shortened: as §1
# ELF1 = ELF1 (Homo sapiens, UniProt P32519 1-619); settings: protein: recombinant; tags: N-terminal GST; dsDNA, one strand shown
# Sequence of ELF1 (P32519 whole entry): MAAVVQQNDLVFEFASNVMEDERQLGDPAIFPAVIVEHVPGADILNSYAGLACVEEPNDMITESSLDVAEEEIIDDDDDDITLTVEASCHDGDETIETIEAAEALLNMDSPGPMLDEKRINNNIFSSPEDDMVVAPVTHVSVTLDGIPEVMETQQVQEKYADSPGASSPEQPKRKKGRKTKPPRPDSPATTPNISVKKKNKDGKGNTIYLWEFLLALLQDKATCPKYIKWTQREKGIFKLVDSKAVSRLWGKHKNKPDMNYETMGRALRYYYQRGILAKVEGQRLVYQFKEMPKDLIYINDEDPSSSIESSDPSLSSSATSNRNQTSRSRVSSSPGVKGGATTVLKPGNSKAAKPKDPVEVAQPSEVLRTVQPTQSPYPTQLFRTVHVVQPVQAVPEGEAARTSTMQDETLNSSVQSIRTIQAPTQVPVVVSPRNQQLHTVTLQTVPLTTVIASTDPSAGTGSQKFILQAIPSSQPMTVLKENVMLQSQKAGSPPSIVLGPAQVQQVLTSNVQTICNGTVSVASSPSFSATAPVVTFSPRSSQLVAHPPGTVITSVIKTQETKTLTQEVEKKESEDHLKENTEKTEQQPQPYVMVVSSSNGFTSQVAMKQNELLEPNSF
# Procedure, shortened: as §1
# EHF = biological target: T5, EHF (Homo sapiens, UniProt Q9NZC4 1-300); settings: protein: recombinant; tags: N-terminal GST; dsDNA, one strand shown
# T5 sequence: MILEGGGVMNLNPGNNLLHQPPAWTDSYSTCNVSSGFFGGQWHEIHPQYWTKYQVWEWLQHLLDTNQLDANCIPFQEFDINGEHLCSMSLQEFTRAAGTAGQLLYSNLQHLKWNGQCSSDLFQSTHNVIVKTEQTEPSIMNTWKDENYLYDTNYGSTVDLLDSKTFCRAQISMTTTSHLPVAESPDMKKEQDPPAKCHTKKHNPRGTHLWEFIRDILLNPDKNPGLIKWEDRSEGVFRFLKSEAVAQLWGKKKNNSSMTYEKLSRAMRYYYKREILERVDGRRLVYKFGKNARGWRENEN
# Procedure, shortened: as §1
# SPI1 = SPI1 (Homo sapiens, UniProt P17947 1-270); settings: protein: recombinant; tags: N-terminal GST; dsDNA, one strand shown
# Procedure, shortened: as §1
# ELK3 = biological target: T6, ELK3 (Homo sapiens, UniProt P41970 1-407); settings: protein: recombinant; tags: N-terminal GST; dsDNA, one strand shown
# T6 sequence: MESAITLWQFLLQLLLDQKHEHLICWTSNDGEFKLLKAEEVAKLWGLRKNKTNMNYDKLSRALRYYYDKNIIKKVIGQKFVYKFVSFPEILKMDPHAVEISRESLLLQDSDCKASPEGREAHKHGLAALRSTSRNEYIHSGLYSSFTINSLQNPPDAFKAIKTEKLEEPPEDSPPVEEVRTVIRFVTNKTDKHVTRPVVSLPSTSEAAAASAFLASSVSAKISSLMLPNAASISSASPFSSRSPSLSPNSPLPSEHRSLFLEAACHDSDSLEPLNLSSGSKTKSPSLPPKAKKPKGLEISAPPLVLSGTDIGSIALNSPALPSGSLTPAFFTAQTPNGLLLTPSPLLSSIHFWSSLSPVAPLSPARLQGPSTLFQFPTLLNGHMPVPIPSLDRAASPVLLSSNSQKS
# Procedure, shortened: as §1
# FEV = biological target: T7, FEV (Homo sapiens, UniProt Q99581 1-238); settings: protein: recombinant; tags: N-terminal GST; dsDNA, one strand shown
# T7 sequence: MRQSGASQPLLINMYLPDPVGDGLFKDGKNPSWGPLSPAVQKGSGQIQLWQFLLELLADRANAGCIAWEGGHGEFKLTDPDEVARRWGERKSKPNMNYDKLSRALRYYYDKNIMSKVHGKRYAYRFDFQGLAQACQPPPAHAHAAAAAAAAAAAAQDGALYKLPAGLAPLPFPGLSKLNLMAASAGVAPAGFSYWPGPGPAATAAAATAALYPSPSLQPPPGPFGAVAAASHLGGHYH
# Procedure, shortened: as §1
# ETV5 = ETV5 (Homo sapiens, UniProt P41161 1-510); settings: protein: recombinant; tags: N-terminal GST; dsDNA, one strand shown
# Sequence of ETV5 (P41161 whole entry): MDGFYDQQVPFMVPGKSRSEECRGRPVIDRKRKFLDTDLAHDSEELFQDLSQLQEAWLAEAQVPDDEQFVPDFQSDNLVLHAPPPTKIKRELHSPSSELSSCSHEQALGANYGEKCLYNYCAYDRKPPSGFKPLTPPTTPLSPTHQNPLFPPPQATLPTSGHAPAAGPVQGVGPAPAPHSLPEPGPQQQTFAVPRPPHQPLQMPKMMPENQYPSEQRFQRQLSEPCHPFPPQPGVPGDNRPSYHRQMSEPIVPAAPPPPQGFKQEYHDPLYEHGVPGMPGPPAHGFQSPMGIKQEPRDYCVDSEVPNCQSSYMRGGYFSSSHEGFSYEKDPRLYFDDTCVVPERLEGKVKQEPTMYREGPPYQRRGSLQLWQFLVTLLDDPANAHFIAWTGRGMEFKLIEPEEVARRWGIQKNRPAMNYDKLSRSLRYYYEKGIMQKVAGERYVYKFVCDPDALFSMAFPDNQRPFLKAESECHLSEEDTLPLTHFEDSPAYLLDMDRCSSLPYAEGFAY
# Procedure, shortened: as §1
# HSF1 = HSF1 (Homo sapiens, UniProt Q00613 1-529); settings: protein: recombinant; tags: N-terminal GST; chain copies: 3; dsDNA, one strand shown
# Sequence of HSF1 (Q00613 whole entry): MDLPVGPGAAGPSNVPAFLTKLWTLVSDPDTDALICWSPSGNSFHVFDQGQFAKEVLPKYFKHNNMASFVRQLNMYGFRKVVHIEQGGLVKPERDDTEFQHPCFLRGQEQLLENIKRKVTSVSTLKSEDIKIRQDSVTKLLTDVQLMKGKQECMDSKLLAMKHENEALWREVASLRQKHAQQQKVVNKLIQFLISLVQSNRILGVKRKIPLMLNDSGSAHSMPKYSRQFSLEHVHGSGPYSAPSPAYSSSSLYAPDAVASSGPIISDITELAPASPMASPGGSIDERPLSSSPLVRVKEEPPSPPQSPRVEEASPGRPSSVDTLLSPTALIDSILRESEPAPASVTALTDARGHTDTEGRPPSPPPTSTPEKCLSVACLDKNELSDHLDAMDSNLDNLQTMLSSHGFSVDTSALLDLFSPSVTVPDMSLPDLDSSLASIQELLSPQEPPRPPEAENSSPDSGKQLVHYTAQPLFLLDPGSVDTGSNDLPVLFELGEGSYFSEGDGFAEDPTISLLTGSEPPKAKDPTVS
# Procedure, shortened: as §1
# SPIC = biological target: T8, SPIC (Homo sapiens, UniProt Q8N5J4 1-248); settings: protein: recombinant; tags: N-terminal GST; dsDNA, one strand shown
# T8 sequence: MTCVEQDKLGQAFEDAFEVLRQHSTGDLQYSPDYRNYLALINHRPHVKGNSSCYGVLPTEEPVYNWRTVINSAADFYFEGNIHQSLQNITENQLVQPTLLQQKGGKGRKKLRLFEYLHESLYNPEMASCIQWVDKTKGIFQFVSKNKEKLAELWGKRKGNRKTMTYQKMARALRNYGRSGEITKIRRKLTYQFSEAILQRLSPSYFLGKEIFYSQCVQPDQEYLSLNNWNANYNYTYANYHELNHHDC
# Procedure, shortened: as §1
# ELF4 = ELF4 (Homo sapiens, UniProt Q99607 1-663); settings: protein: recombinant; tags: N-terminal GST; dsDNA, one strand shown
# Sequence of ELF4 (Q99607 whole entry): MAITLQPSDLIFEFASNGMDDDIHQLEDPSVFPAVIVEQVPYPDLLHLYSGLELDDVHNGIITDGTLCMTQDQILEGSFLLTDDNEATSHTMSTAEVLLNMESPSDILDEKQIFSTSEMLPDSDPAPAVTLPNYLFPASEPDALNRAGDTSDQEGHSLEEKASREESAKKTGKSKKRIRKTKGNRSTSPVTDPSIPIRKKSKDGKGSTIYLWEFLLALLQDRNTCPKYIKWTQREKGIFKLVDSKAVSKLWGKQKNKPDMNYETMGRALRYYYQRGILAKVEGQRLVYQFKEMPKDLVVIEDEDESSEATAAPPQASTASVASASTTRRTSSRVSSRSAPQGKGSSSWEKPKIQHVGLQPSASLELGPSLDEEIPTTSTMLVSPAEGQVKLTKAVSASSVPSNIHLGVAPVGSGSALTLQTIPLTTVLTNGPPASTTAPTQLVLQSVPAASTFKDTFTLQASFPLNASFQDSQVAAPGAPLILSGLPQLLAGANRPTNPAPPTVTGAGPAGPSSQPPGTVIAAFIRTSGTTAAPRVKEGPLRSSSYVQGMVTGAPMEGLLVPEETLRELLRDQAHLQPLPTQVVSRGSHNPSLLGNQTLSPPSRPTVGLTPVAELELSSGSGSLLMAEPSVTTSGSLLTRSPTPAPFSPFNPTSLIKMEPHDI
# Procedure, shortened: as §1
# ETV2 = biological target: T9, ETV2 (Homo sapiens, UniProt O00321 1-342); settings: protein: recombinant; tags: N-terminal GST; dsDNA, one strand shown
# T9 sequence: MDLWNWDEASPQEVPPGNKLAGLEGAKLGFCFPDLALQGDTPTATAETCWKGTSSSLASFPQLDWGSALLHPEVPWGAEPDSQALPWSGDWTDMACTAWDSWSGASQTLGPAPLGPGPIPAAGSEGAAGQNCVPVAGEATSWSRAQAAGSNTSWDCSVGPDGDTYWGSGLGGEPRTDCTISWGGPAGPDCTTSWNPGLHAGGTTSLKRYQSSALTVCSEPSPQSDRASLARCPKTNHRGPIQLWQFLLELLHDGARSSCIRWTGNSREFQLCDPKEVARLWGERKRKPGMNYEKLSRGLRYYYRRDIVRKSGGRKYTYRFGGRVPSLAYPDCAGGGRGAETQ
# Procedure, shortened: as §1
# CRX = CRX (Homo sapiens, UniProt O43186 1-299); settings: protein: recombinant; tags: N-terminal GST; dsDNA, one strand shown
# Sequence of CRX (O43186 whole entry): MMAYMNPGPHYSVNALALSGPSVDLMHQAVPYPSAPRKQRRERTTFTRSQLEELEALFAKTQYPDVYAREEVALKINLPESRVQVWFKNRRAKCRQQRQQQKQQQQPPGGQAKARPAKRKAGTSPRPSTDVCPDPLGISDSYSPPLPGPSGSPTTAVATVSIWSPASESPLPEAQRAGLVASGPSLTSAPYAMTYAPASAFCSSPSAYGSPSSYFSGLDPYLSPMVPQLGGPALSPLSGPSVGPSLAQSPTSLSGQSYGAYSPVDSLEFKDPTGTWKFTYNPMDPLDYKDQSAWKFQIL
# Procedure, shortened: as §1
# ETV1 = ETV1 (Homo sapiens, UniProt P50549 1-477); settings: protein: recombinant; tags: N-terminal GST; dsDNA, one strand shown
# Sequence of ETV1 (P50549 whole entry): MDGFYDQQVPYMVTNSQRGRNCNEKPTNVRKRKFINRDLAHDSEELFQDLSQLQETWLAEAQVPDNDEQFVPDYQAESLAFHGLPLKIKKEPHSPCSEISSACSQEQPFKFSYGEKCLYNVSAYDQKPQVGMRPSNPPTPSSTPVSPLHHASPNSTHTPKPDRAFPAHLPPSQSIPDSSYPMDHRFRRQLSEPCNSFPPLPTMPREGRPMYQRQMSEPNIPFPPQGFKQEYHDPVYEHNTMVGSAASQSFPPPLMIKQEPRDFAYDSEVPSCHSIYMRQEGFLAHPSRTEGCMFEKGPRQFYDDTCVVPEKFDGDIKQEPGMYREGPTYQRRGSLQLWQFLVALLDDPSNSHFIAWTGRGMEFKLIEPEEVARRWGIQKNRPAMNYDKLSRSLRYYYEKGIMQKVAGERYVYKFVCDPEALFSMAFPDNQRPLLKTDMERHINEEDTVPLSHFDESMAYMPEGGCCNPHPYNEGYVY
# Procedure, shortened: as §1
# SPIB = SPIB (Homo sapiens, UniProt Q01892 1-262); settings: protein: recombinant; tags: N-terminal GST; dsDNA, one strand shown
# Sequence of SPIB (Q01892 whole entry): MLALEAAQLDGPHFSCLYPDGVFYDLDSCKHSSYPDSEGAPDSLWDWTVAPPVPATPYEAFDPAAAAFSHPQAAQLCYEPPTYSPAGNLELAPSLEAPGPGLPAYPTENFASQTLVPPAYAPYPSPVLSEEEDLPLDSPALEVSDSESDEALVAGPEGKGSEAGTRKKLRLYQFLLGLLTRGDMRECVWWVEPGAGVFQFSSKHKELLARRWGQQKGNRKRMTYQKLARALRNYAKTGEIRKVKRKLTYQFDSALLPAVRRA
# Procedure, shortened: as §1
# ELK4 = biological target: T10, ELK4 (Homo sapiens, UniProt P28324-2 1-405); settings: protein: recombinant; tags: N-terminal GST; dsDNA, one strand shown
# T10 sequence: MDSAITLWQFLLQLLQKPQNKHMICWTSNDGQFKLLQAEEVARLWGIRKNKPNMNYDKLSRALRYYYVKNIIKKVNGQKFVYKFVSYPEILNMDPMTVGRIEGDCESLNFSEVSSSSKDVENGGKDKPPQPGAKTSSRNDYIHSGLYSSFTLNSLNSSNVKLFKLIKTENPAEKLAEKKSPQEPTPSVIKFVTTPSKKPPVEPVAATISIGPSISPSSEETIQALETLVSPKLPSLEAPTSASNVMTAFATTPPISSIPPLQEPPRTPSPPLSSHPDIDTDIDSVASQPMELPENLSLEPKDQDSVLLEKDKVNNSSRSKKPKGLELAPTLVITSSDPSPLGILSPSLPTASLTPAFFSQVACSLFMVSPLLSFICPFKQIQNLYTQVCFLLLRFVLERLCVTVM
# Procedure, shortened: as §1
Sequence,binding signal (FLI1),binding signal (ELK1),binding signal (GABPA),binding signal (ERG),binding signal (ELF1),binding signal (EHF),binding signal (SPI1),binding signal (ELK3),binding signal (FEV),binding signal (ETV5),binding signal (HSF1),binding signal (SPIC),binding signal (ELF4),binding signal (ETV2),binding signal (CRX),binding signal (ETV1),binding signal (SPIB),binding signal (ELK4)
TAGCAG,"1.07 fold enrichment (6-mer frequency, TF over GST control)","1.08 fold enrichment (6-mer frequency, TF over GST control)","1.03 fold enrichment (6-mer frequency, TF over GST control)","1.11 fold enrichment (6-mer frequency, TF over GST control)","1.09 fold enrichment (6-mer frequency, TF over GST control)","1 fold enrichment (6-mer frequency, TF over GST control)","1 fold enrichment (6-mer frequency, TF over GST control)","1.19 fold enrichment (6-mer frequency, TF over GST control)","1.03 fold enrichment (6-mer frequency, TF over GST control)","1.04 fold enrichment (6-mer frequency, TF over GST control)","1.12 fold enrichment (6-mer frequency, TF over GST control)","1.04 fold enrichment (6-mer frequency, TF over GST control)","1.05 fold enrichment (6-mer frequency, TF over GST control)","1.06 fold enrichment (6-mer frequency, TF over GST control)","1.23 fold enrichment (6-mer frequency, TF over GST control)","1.02 fold enrichment (6-mer frequency, TF over GST control)",,
TCATCG,"1.12 fold enrichment (6-mer frequency, TF over GST control)",,,,"1.01 fold enrichment (6-mer frequency, TF over GST control)","1.05 fold enrichment (6-mer frequency, TF over GST control)",,"1.02 fold enrichment (6-mer frequency, TF over GST control)",,"1 fold enrichment (6-mer frequency, TF over GST control)","1.12 fold enrichment (6-mer frequency, TF over GST control)","1.05 fold enrichment (6-mer frequency, TF over GST control)",,,"1.05 fold enrichment (6-mer frequency, TF over GST control)","1.03 fold enrichment (6-mer frequency, TF over GST control)","1.13 fold enrichment (6-mer frequency, TF over GST control)","1.05 fold enrichment (6-mer frequency, TF over GST control)"
